Assay results as given in PubChem BioAssay (EPA / NIEHS).
Values joined by “and” are separate entries in the source; they are usually repeats but may differ in a detail not shown here. Equal values may be shown once. Active and inactive are the calls of the source. Rule for the calls: active = hit-call score of the fitted dose curve at least 0.9, where 1 is the maximum; inactive = score below 0.9.

Assay: CCTE_Padilla_ZF_144hpf_TERATOSCORE: (Legacy) CCTE's 144 Hour Post-fertilization zebrafish Assay Teratoscore, Padilla Lab (AID 2283679);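 for AC50: teratogenicity score from eye scoring of death hatching and malformations at 144 hpf; higher score means more developmental defects relative to DMSO baseline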
From the text: CCTE_Padilla_ZF_144hpf is a whole embryo, multiplexed assay. Zebrafish embryos were exposed to chemicals starting 6 hr post-fertilization for 5 days in 96-well plates. Developing larvae were examined microscopically daily for malformation and mortality.CCTE_Padilla_ZF_144hpf_TERATOSCORE is one of one assay component(s) measured or calculated from the CCTE_Padilla_ZF_144hpf assay. It is designed to make measurements of developmental malformations and mortality as detected with brightfield microscopy.Data from the assay component CCTE_Padilla_ZF_144hpf_TERATOSCORE was analyzed into 1 assay endpoint. This assay endpoint, CCTE_Padilla_ZF_144hpf_TERATOSCORE, was analyzed in the positive analysis fitting direction relative to DMSO as the negative control and baseline of activity. Using a type of morphological reporter, gain-of-signal activity can be used to understand changes in developmental defect as they relate to the whole embryo. To generalize the intended target to other relatable targets, this assay endpoint is annotated to the malformation intended target family, where the subfamily is total.
Zebrafish husbandry: Wild type adult zebrafish (Danio rerio; undefined outbred stock obtained from Aquatic Research Organisms, Hampton, NH, 03842) were housed in an AAALAC-approved animal facility at 28C with a 14:10 h light: dark cycle (lights on at 08:30 h). Adult fish (2-3 females per male; density = 15-20 adults per tank) were kept in one of several 9-liter (L) flow-through colony tanks (Aquaneering Inc., San Diego, CA). All adults in a colony tank were placed in a 2 L (static) breeding tank (Aquatic Habitats, Apopka, FL) one hour prior to light onset. Typically, adults from two to three colony tanks were mated on the same day. Two hours after light onset the adults were returned to the colony tank. All embryos were gathered from each breeder tank, pooled, and placed in a 28C water bath for 2 h, followed by two washes with 0.06% bleach (v/v) in 10% Hanks' Balanced Salt Solution (13.7 mM NaCl 0.54 mM KCl, 25 uM Na2HPO4, 130 uM CaCl2 100 um MgSO4 and 420 um NaHCO3,), hereafter referred to as Hanks' solution, for 5 min in order to remove any residual bacteria or fungi. Immediately following washing, the embryos were examined, and healthy embryos were separated from dead or unfertilized eggs and moved into fresh Hanks'. Single Concentration Study: The chemicals were arrayed on a 96-well stock plate, 80 chemicals per plate, 20 mM concentration of each, with 16 DMSO (vehicle) controls. The embryos were exposed to the chemicals (80 Mfinal concentration, renewed daily) by immersion from 0 dpf until 5 dpf. Eighty micromolar was chosen as the highest concentration for two reasons (1) because the stock solutions were prepared at 20 mM in 100% DMSO. On 6 dpf, each embryo/larva was assessed for viability, hatching status and malformations. There were 4 embryos per concentration per chemical (each embryo on a separate microtiter plate). […] Chemical exposures: Zebrafish embryos were exposed in 96-well plates. Briefly, on day 0, approximately 6-8 h after fertilization, zebrafish embryos (with chorions) were placed 1 embryo per well in Millipore Multiscreen Nylon mesh plates (catalog number MANMN4050, Millipore Corp, Bedford, MA) and exposed to nominal concentrations of the chemicals. In each well, 1 ul of the chemical in DMSO from the stock plate was diluted with 250 ul of 10% Hanks' solution; the final DMSO concentration was 0.4% (v/v) in all wells; vehicle controls receives DMSO only. Each plate was sealed with a non-adhesive material (Type A, BioRad, Hercules, CA), covered with a lid, and wrapped in Parafilm to minimize evaporation. All embryos and larvae were kept in a 26C incubator with a 14:10 h light-dark cycle (with lights on at 08:30 h and off at 22:30 h). […]

Row | SMILES | AC50 | outcome
1 | O=C(Oc1ccccc1)c1cccc(C(=O)Oc2ccccc2)c1 | 9.15 µM (active) | –
2 | COc1ccc(OC(F)(F)F)cc1CN[C@H]1CCCN[C@H]1c1ccccc1 | 56.5 µM (active) | –
3 | CCCCOC(=O)CCCCC(=O)OCCCC | 15.9 µM (active) | –
4 | Oc1ccccc1O | 60.1 µM (active) | –
5 | Cc1ccc(-c2cc(C(F)(F)F)nn2-c2ccc(S(N)(=O)=O)cc2)cc1 | 8.82 µM (active) | –
6 | CC(=O)O[C@]1(C(C)=O)CC[C@H]2[C@@H]3C=C(Cl)C4=CC(=O)[C@@H]5C[C@@H]5[C@]4(C)[C@H]3CC[C@@]21C | 15.2 µM (active) | –
7 | O=C(NS(=O)(=O)/C=C/c1cccs1)c1ccc(F)cc1Br | – | inactive
8 | Cc1cc(SC2=C(O)C[C@@](CCc3ccc(N)cc3)(C(C)C)OC2=O)c(C(C)(C)C)cc1CO | 16.4 µM (active) | –
9 | N[C@@H](Cc1c[nH]c2ccccc12)C(=O)O | – | inactive
10 | C=CCCCCCCCCCCCC | – | inactive
11 | CS(=O)(=O)c1ccc([C@@H](C[C@H]2CCC(=O)C2)C(=O)Nc2cnccn2)cc1Cl | – | inactive
12 | CC(COCC(C)OC(=O)c1ccccc1)OC(=O)c1ccccc1 (stereo not given) | 7.06 µM (active) and 4.45 µM (active) | –
13 | O=C(O)CN(CC(=O)O)CC(=O)O | – | inactive
14 | O=C1CCCCC1 | – | inactive
15 | NCCOCCOCCN | – | inactive
16 | CC(C)(O)c1ccc(CNC(=O)c2cccnc2Oc2ccc(F)cc2)cc1 | – | inactive
17 | C#CC(O)C(CC)CCCC (stereo not given) | 21.2 µM (active) | –
18 | NC=O | – | inactive
19 | CCN(CC)CCOc1ccc(C(=C(Cl)c2ccccc2)c2ccccc2)cc1 | 1.56 µM (active) | –
20 | Oc1ccc(O)cc1 | 15.6 µM (active) | –

Row | SMILES | AC50 | outcome
21 | CCc1nc(N)nc(N)c1-c1ccc(Cl)cc1 | 64.5 µM (active) | –
22 | CCCCCCCCCC[N+](C)(C)[O-] | – | inactive
23 | O=C(N[C@@H](c1ccccc1)[C@@H]1CCCCN1)c1cccc(C(F)(F)F)c1Cl | 20.3 µM (active) | –
24 | Cc1ccc(C(C)(C)C)c(O)c1 | 92.9 µM (active) | –
25 | CC(N)=O | – | inactive
26 | CCC(C)N(C)C(=O)c1cc2ccccc2c(-c2ccccc2Cl)n1 (stereo not given) | 16.3 µM (active) | –
27 | CN(C)CCCN1c2ccccc2Sc2ccc(Cl)cc21 | 6.24 µM (active) | –
28 | CCCCCCC(C=O)=Cc1ccccc1 | 13.9 µM (active) | –
29 | O=C(O)c1cccnc1 | – | inactive
30 | COC(=O)CCCC(=O)OC | 62.7 µM (active) | –
31 | O=Cc1ccccc1C=O | 1.15 µM (active) | –
32 | Cc1c(C)c2c(c(C)c1O)CCC(C)(COc1ccc(CC3SC(=O)NC3=O)cc1)O2 (stereo not given) | 1.67 µM (active) | –
33 | O=C1O[C@H]([C@H](O)CO)C(O)=C1O | – | inactive
34 | CCCC[C@H]1CN(CC2CCOCC2)C(=O)OC12CCN(C1(C)CCN(C(=O)c3c(C)ncnc3C)CC1)CC2 | – | inactive
35 | S=c1[nH]c2ccccc2s1 | 31.1 µM (active) | –
36 | CC(C)COC(=O)CCCCC(=O)OCC(C)C | 32.4 µM (active) | –
37 | CCCCc1nc2cccnc2n1Cc1ccc(-c2ccccc2-c2nnn[nH]2)cc1 | – | inactive
38 | O=[Si]=O | – | inactive
39 | CC(=O)O | – | inactive
40 | CC(C)OC(=O)C(C)(C)Oc1ccc(C(=O)c2ccc(Cl)cc2)cc1 | 1.78 µM (active) | –
